We go through five molecules from PubChem BioAssay.

Test [1] can be described thus: optical density shifts of acrAB sulA E. coli – strain DRC41, OD650, 48 h, E. coli filamentation inducer project, primary screen (AID 1152).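 Note: E. coli MC1000 strain DRC41 lacking acrAB efflux pump and sulA.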 As to conditions: higher = more signal, called active from +8 up or from −8 down.
A short description of test [2]: probe aLefty1 binding on compound microarray – biochemical, small-molecule microarray, 635/667 nm fluorescence, primary screen (AID 1153).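 Note: score merges spot fluorescence with signal-to-noise ratio from the scanned slide images.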 As to conditions: higher = more signal.
Test [3] in a line: plasmodial surface anion channel blockers, osmotic lysis – cell-based, P. falciparum Indochina, OD700, 1 h, primary screen (AID 1154). As to conditions: P. falciparum Indochina infected RBC osmotic lysis, higher = more signal, called active from +8 up or from −8 down.
Test [4] is described as follows: plasmodial surface anion channel blockers, osmotic lysis – cell-based, P. falciparum Indochina, OD700, 2 h, primary screen (AID 1155).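 Note: lysis reports solute entry through the parasite surface anion channel PSAC.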 Particulars: P. falciparum Indochina infected erythrocytes, higher = more signal, called active from +8 up or from −8 down.
Test [5] can be described thus: changes in parasitized red cell lysis, either direction – P. falciparum Indochina, OD700, 3 h, PSAC antagonist project, primary screen (AID 1156). Particulars: P. falciparum-infected erythrocytes, osmotic lysis, higher = more signal, called active from +8 up or from −8 down.
A short description of test [6]: plasmodial surface anion channel blockers, osmotic lysis – cell-based, P. falciparum Indochina, OD700, 18 h, primary screen (AID 1157). Particulars: P. falciparum Indochina infected erythrocytes, osmotic lysis OD700, 18 h; higher = more signal, called active from +8 up or from −8 down.
The nature of test [7]: S6 kinase pathway phospho-S6 level changes – cell-based, A549, cytoblot, luminescence, serum-stimulated, primary screen (AID 1158).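 Note: serum-stimulated A549 lung adenocarcinoma cells; signal is phosphorylated S6 detected by cytoblot immunostaining with HRP secondary.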 As to conditions: 5 h, higher = more signal.
The target in test [8] is NADPH oxidase 2 (Homo sapiens) (UniProt P04839). In words: compounds shifting NOX2 Amplex Red fluorescence – cell-based, HEK293-NOX2, PMA-stimulated, NOX inhibitor project, primary screen (AID 1159). Note: test concentration not given here. Particulars: 45 min, higher = more signal, called active from +8 up or from −8 down.
Test [9] addresses NADPH oxidase 4 (Homo sapiens) (UniProt Q9NPH5). The test is described as follows: compounds shifting NOX4 Amplex Red fluorescence – cell-based, HEK293-NOX4, tetracycline-induced, NOX inhibitor project, primary screen (AID 1160). As to conditions: HEK293-NOX4, Amplex Red H2O2 fluorescence, 45 min; higher = more signal, called active from +8 up or from −8 down.
Test [10] addresses NADPH oxidase 5 (Homo sapiens) (UniProt Q96PH1). The test is described as follows: compounds shifting NOX5 Amplex Red fluorescence – cell-based, HEK293-NOX5, NOX inhibitor project, primary screen (AID 1161). As to conditions: HEK293-NOX5, ionomycin, 45 min, higher = more signal.
A short description of test [11]: compound effects on lung adenocarcinoma cell viability – A549, calcein-AM fluorescence, 48 h, basal, profiling panel (AID 1162). Note: test concentration not given here. As to conditions: higher = more signal.
Test [12] is described as follows: compound effects on differentiated 3T3-L1 adipocyte viability – cell-based, 3T3-L1 adipocytes, calcein-AM fluorescence, 48 h, basal, profiling panel (AID 1163). Note: test concentration not given here. Particulars: 3T3-L1 adipocytes viability, higher = more signal.
Test [13] can be described thus: compound effects on hepatocellular carcinoma cell viability – HepG2, calcein-AM fluorescence, 48 h, basal, profiling panel (AID 1164). Note: test concentration not given here. As to conditions: higher = more signal.
Test [14] can be described thus: compound effects on multiple myeloma cell viability – MM1S, calcein-AM fluorescence, 48 h, basal, profiling panel (AID 1165).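 Note: viability of MM1S multiple myeloma cells under basal unstimulated conditions; test concentration not given here.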 Particulars: higher = more signal.
Test [15] is described as follows: calcein-AM signal in unstimulated myeloma cells – cell-based, calcein-AM fluorescence, 48 h, PK04 Diversity Set, profiling panel (AID 1166).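 Note: cells grown under basal conditions without added stimulus; test concentration not given here.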 Particulars: RPMI8226 myeloma viability, higher = more signal.
The nature of test [16]: JC-1 mitochondrial signal, unstimulated HepG2 cells – cell-based, JC-1 fluorescence, 24 h, 100 nL compound, profiling panel (AID 1167). Note: test concentration not given here. Particulars: HepG2 mitochondrial potential, higher = more signal.
Test [17] in a line: JC-1 mitochondrial signal, unstimulated adipocytes – cell-based, JC-1 fluorescence, 3T3-L1 adipocytes, 24 h, 100 nL compound, profiling panel (AID 1168). Note: test concentration not given here. As to conditions: JC-1 mitochondrial fluorescence, higher = more signal, called active from +8 up or from −8 down.
A short description of test [18]: JC-1 mitochondrial signal, unstimulated myeloma cells – cell-based, JC-1 fluorescence, RPMI8226, 24 h, 100 nL compound, profiling panel (AID 1169). Note: test concentration not given here. Particulars: JC-1 mitochondrial potential fluorescence, higher = more signal.
Test [19] can be described thus: JC-1 mitochondrial signal, unstimulated MM1S myeloma – cell-based, JC-1 fluorescence, 24 h, 100 nL compound, profiling panel (AID 1170). Note: test concentration not given here. As to conditions: MM1S mitochondrial potential, higher = more signal.
A short description of test [20]: resazurin metabolic signal in A549 cells – cell-based, resazurin fluorescence, 24 h, PK04 Diversity Set, profiling panel (AID 1171). Note: test concentration not given here. Particulars: A549 viability, higher = more signal, called active from +8 up or from −8 down.

Structures are written as SMILES. Activity calls are given as the source filed them.

Sequence of NADPH oxidase 4 (Homo sapiens) (Q9NPH5 whole entry, looked up): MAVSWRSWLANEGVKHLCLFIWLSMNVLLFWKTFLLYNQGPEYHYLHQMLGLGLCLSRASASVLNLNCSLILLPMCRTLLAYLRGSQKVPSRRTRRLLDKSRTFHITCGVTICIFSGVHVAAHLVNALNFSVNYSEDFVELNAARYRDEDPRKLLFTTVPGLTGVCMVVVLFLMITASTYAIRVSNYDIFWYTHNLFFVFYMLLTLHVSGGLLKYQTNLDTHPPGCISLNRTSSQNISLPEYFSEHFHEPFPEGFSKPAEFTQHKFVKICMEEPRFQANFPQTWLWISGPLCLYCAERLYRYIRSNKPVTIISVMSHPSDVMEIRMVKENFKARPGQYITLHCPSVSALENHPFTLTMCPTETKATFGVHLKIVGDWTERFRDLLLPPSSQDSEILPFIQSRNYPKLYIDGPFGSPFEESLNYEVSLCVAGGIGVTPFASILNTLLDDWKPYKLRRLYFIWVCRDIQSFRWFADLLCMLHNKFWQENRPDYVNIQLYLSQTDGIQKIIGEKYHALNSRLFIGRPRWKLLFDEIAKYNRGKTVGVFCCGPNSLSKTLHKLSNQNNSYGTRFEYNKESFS
Sequence of NADPH oxidase 5 (Homo sapiens) (Q96PH1 whole entry, looked up): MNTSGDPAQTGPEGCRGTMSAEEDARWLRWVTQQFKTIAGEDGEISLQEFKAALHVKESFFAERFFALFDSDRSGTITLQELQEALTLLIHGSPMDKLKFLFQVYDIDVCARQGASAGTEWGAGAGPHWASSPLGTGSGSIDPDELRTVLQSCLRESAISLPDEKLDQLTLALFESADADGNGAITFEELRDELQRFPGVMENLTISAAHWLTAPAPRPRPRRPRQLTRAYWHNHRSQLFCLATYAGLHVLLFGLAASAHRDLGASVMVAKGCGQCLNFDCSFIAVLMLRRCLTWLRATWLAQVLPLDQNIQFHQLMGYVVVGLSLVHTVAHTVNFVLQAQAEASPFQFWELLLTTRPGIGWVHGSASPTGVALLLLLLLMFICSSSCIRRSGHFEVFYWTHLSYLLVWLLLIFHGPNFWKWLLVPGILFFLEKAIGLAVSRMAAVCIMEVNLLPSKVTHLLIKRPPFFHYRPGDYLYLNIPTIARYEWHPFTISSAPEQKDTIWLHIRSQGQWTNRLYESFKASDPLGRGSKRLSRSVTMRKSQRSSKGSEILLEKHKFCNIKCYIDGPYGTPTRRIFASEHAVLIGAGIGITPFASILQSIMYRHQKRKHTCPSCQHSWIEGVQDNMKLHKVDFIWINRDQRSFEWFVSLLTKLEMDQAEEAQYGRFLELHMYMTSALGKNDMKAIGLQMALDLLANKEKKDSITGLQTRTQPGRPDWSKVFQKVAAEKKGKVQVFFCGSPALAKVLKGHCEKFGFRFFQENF
Sequence of NADPH oxidase 2 (Homo sapiens) (P04839 whole entry, looked up): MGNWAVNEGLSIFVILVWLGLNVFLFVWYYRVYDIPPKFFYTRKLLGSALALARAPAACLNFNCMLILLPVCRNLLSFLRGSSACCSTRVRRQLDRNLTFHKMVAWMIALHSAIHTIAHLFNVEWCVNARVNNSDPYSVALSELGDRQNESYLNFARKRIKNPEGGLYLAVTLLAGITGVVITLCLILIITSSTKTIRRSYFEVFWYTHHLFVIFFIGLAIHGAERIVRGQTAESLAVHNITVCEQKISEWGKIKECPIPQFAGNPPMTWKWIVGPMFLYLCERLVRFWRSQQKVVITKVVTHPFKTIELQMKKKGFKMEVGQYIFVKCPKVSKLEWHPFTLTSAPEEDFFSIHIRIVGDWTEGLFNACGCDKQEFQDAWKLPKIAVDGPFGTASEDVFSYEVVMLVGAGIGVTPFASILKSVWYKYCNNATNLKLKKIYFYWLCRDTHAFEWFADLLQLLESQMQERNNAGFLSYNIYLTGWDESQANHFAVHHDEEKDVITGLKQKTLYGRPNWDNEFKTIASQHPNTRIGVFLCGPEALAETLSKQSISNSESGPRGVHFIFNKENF

As for `O=C(NCc1ccccc1)[C@@H]1c2ccccc2C(=O)N(Cc2cc(C(F)(F)F)cc(C(F)(F)F)c2)[C@H]1c1ccc(CO)cc1`, the z-score in test [1] was -0.0343 (inactive); in test [3], 2.87 (inactive); in [4], 0.55 (inactive); in test [5] it was 2.48 (inactive); in test [6], 0.352 (inactive); in [7] it was -0.0959. Moreover, the z-score is 0.736 (inactive) in test [8]; 0.284 (inactive) in test [9]; 1.52 in test [10]; -0.108 in test [11]; 1.79 in [12]; -0.139 in test [13]. Further, the z-score in test [14] was 0.635; in test [15], -0.487; in test [16] it was 1.45; in [17], 0.125 (inactive); in [18] it was -0.586; in [19] it was -1.15. For the same molecule, the z-score in test [20] was -0.281 (inactive). Further, the composite z-score in test [2] was determined as 0.0004.
As for `C=C(CCCC)/C(=C/C[C@@H](OC(C)=O)c1ccc(CO)o1)c1cnc2ccccc2c1`, the z-score in test [1] was 0.105 (inactive); in [3], 9.2 (active); in [4], 1.25 (inactive); in test [5], 2.11 (inactive); in [6], 0.406 (inactive); in [7] it was 0.509. For the same molecule, the z-score in test [8] is -0.383 (inactive); in test [9], -0.837 (inactive); in [10] it was -0.426; in test [11], 0.159; in test [12], 1.04; in test [13] it was -0.042. Besides, the z-score in test [14] is -1.56; in test [15] it was -1.52; in test [16] it was -0.462; in test [17], -0.583 (inactive); in [18], -0.133; in [19] it was -1.12. Besides, the z-score in [20] is -1.29 (inactive). In addition, the composite z-score in test [2] stood at 0.0077.
For `C[C@@H]1ON(c2ccc(I)cc2)[C@H](c2cccc(NC(=O)OCC3c4ccccc4-c4ccccc43)c2)[C@H]1C(=O)N1C(=O)OC[C@H]1Cc1ccccc1`, the z-score is 1.26 (inactive) in test [1]; -0.261 (inactive) in test [3]; 0.755 (inactive) in [4]; 0.0181 (inactive) in [5]; 0.0584 (inactive) in test [6]; -0.447 in [7]. Moreover, the z-score in test [8] is -0.143 (inactive); in test [9], -2.58 (inactive); in test [10], -2.6; in test [11] it was 1.25; in [12], 0.575; in test [13], 0.671. For the same molecule, the z-score was -0.749 in test [14]; -0.326 in test [15]; -0.194 in [16]; 1.54 (inactive) in [17]; -1.19 in test [18]; 1.78 in test [19]. In addition, the z-score in [20] is 0.623 (inactive). This molecule yielded a composite z-score in [2] of 0.185.
Consider `CC(C)C(=C=CC[C@H](O)c1ccccc1OCCO)C[C@H](O)COCc1ccccc1`, for which the z-score in [1] is -0.188 (inactive); in test [3], 13.2 (active); in test [4] it was 2.13 (inactive); in test [5], 1.54 (inactive); in test [6], 1.21 (inactive); in test [7], -0.181. Moreover, the z-score in test [8] was -1.34 (inactive); in [9] it was -1.44 (inactive); in [10], -2.38; in test [11], 0.827; in [12] it was -0.0066; in [13] it was 0.245. The z-score in test [14] is -2.9; in test [15], -1.15; in [16], -0.0954; in test [17], -0.307 (inactive); in [18], -0.823; in test [19] it was -0.662. In test [20], the z-score is -0.0334 (inactive). In addition, the composite z-score in test [2] is -0.174.
Regarding `CCCC#C[Si](O[C@H](CC)c1cn(Cc2ccccc2)nn1)(C(C)C)C(C)C`, the z-score is 0.991 (inactive) in test [1]; 0.708 (inactive) in [3]; 0.3 (inactive) in test [4]; -0.929 (inactive) in test [5]; 0.358 (inactive) in [6]; 0.113 in [7]. The z-score was 0.442 (inactive) in test [8]; -0.11 (inactive) in test [9]; 0.521 in test [10]; -0.164 in [11]; -0.782 in test [12]; 0.709 in test [13]. Also, the z-score is -0.588 in test [14]; -0.439 in test [15]; 0.0193 in [16]; -0.497 (inactive) in test [17]; 0.973 in test [18]; -1.16 in [19]. The z-score in [20] is -0.406 (inactive). Moreover, the composite z-score in [2] was 0.687.
